# PubChem BioAssay (NCATS)
# Inconclusive results are not listed. Activity calls are given as the source filed them. The call rests on the fitted dose curve; in most records, active means well fitted cell-killing curve with a large enough effect; inconclusive means small, poorly fitted or top-dose-only effect, or effect the other way; inactive means no such curve, though single readings can be large or run the other way.
# Assay: Quantitative High-Throughput drug screen in 47 multiple myeloma cell lines against the NCATS MIPE library collection: MM1S_ATCC cell viability assay (AID 1918980); further: nearly all actives have a fitted effect of over 45% in size
# Settings: MM1S myeloma viability, CellTiter-Glo ATP luminescence, 48 h; series mostly up to 45.8 µM
# Summary of the method: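 Cells were exposed to library compounds for 48 hours, after which ATP was measured by CellTiter-Glo. Signal was taken as median relative luminescence units.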
# Potency means the concentration at half of the fitted maximal effect.
row,Compound,Potency
1,CCCCOCCOc1nc(-c2ccc(C(=O)O)c(F)c2)sc1C,13.2 µM (active)
2,CC(C)(CO)[C@@H](O)C(=O)NCCC(=O)O,inactive
3,O=C(CC12CC3CC(CC(C3)C1)C2)Nc1cccc2nc(NCCNCCO)ccc12,8.33 µM (active)
4,CCn1c(-c2nonc2N)nc2cncc(CNC3CCNCC3)c21,14.8 µM (active)
5,CC(=O)OCC(=O)[C@@]1(O)CC[C@H]2[C@@H]3CCC4=CC(=O)C=C[C@]4(C)[C@@H]3[C@@H](O)C[C@@]21C,0.118 µM (active)
6,CN[C@H]1[C@@H](O[C@@H]2[C@H](O[C@@H]3[C@@H](O)[C@@H](O)[C@@H](N=C(N)N)[C@@H](O)[C@@H]3N=C(N)N)O[C@H](C)[C@@]2(O)C=O)O[C@@H](CO)[C@@H](O)[C@H]1O,inactive
